PubChem BioAssay (NCI)
Compounds without any hit were thinned out: in the full panel of roughly 79,000, 15% have a hit. Calls of active or inactive are those of the source. Rule as the data show it: active = growth inhibition above about 70%; inactive = the rest.

What was measured:
[1] = NCI Yeast Anticancer Drug Screen. Data for the rad52 strain (AID 147);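 also: 0% = growth of vehicle-treated control cultures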; settings: S. cerevisiae rad52 mutant growth inhibition, hits give high values
Method in brief: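 Growth of repair-deficient yeast cells was compared between compound-treated and vehicle-treated cultures to give percent inhibition.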

[2] = NCI Yeast Anticancer Drug Screen. Data for the wt1 strain (AID 149);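 also: 0% = growth of vehicle-treated wt1 cultures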; settings: S. cerevisiae wt1 strain (SPY 50644) growth inhibition, hits give high values
Method in brief: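 Measured: growth of wt1 yeast under compound versus vehicle treatment, reported as inhibition.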

[3] = NCI Yeast Anticancer Drug Screen. Data for the rad50EPP+ strain (AID 151);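 also: 0% = growth of vehicle-treated control cultures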; settings: S. cerevisiae rad50 mutant strain, hits give high values
Method in brief: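 Measured: growth inhibition of rad50EPP+ yeast. Reference: vehicle-treated controls. Screen uses strains with defined genetic alterations in DNA damage repair or cell cycle control.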

[4] = NCI Yeast Anticancer Drug Screen. Data for the mgt1 strain (AID 153); settings: S. cerevisiae mgt1 mutant growth inhibition, hits give high values
Method in brief: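 Compounds were applied to mgt1 mutant yeast, and growth was then compared against vehicle-treated control cultures to give percent inhibition.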

[5] = NCI Yeast Anticancer Drug Screen. Data for the rad50 strain (AID 155);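 also: 0% = growth of vehicle-only cultures of the same strain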; settings: S. cerevisiae rad50 strain growth inhibition, hits give high values
Method in brief: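 Growth of the mutant yeast was measured after compound exposure and referenced to vehicle-treated cultures.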

[6] = NCI Yeast Anticancer Drug Screen. Data for the mec2-1 strain (AID 157); settings: S. cerevisiae mec2-1 strain, hits give high values
Method in brief: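 Compounds were applied to mec2-1 yeast cells. Their growth was then compared with that of vehicle-treated cultures to give growth inhibition.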

[7] = NCI Yeast Anticancer Drug Screen. Data for the rad14 strain (AID 159);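 also: 0% = growth of vehicle-treated control cultures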; settings: S. cerevisiae rad14 strain growth inhibition, hits give high values
Method in brief: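 Here, inhibition of yeast growth was measured after compound exposure, using a strain with a genetic defect in DNA damage repair and vehicle-treated cultures as the reference.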

[8] = NCI Yeast Anticancer Drug Screen. Data for the sgs1 mgt1 strain (AID 161);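 also: 0% = growth of cultures given vehicle only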; settings: S. cerevisiae sgs1 mgt1 strain, hits give high values
Method in brief: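 Compounds are added to genetically altered yeast, and growth is compared with cultures given vehicle alone to give percent inhibition.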

[9] = NCI Yeast Anticancer Drug Screen. Data for the CLN2oe strain (AID 163);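 also: 0% = growth of vehicle-only control cultures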; settings: S. cerevisiae CLN2oe strain, hits give high values
Method in brief: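 Cells of an engineered yeast line with disturbed cell-cycle regulation are treated with compound. Inhibition of growth is then calculated relative to the vehicle-treated reference.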

[10] = NCI Yeast Anticancer Drug Screen. Data for the cln2 rad14 strain (AID 165);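 also: 0% = growth equal to vehicle treated cultures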; settings: S. cerevisiae cln2 rad14 strain, hits give high values
Method in brief: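 Strain: cln2 rad14 yeast, altered in cell cycle control and DNA damage repair. Read-out: growth inhibition vs vehicle.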

[11] = NCI Yeast Anticancer Drug Screen. Data for the bub3 strain (AID 167); settings: S. cerevisiae bub3 mutant strain, hits give high values
Method in brief: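 Whole-cell yeast assay. The mutant strain was incubated with compounds, and growth inhibition was determined by comparison with vehicle-treated cells.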

[12] = NCI Yeast Anticancer Drug Screen. Data for the wt2 strain (AID 169);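 also: 0% = growth of vehicle-treated yeast cultures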; settings: S. cerevisiae wt2 strain growth inhibition, hits give high values
Method in brief: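 Growth of compound-treated yeast is measured and expressed as inhibition relative to vehicle-only controls.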

[13] = NCI Yeast Anticancer Drug Screen. Data for the mlh1 strain (AID 171);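 also: 0% = growth of vehicle-treated control cultures of the same strain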; settings: S. cerevisiae mlh1 strain growth inhibition, hits give high values
Method in brief: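 Test agents were incubated with yeast bearing a defined DNA damage repair or cell cycle control alteration; values are growth inhibition normalised to vehicle-treated cultures.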

[14] = NCI Yeast Anticancer Drug Screen. Data for the sgs1 strain (AID 173);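 also: 0% = growth of vehicle-only control cultures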; settings: S. cerevisiae sgs1 mutant, hits give high values
Method in brief: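 Strain with an altered DNA repair or cell cycle pathway exposed to compound. Growth then measured. Value = inhibition versus vehicle control.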

[15] = NCI Yeast Anticancer Drug Screen. Data for the mlh1 rad18 strain (AID 175); settings: S. cerevisiae mlh1 rad18 strain growth inhibition, hits give high values
Method in brief: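 A repair-deficient yeast strain is exposed to test compound, and growth is scored relative to vehicle-treated controls.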

[16] = NCI Yeast Anticancer Drug Screen. Data for the rad18 strain (AID 177); settings: S. cerevisiae rad18 mutant growth inhibition, hits give high values
Method in brief: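 DNA-repair-defective yeast; compound treatment; growth inhibition scored against vehicle.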

[17] = at 5.0 µM (retest, dose inferred, filed as 0.5)
[18] = at 50.0 µM (retest, dose inferred, filed as 5.0)

Measured: growth inhibition

CCOC(=O)[C@]1(Br)CC[C@@]1(Br)C(=O)OCC
inactive: [1]; at 1.2 µM -78% | [1]; at 3.7 µM -24% | [1]; at 11.0 µM 31% | [2]; at 1.2 µM -44% | [2]; at 3.7 µM -33% | [2]; at 11.0 µM -3% | [3]; at 1.2 µM -13% | [3]; at 3.7 µM -6% | [3]; at 11.0 µM 29% | [4]; at 1.2 µM -23% | [4]; at 3.7 µM -23% | [4]; at 11.0 µM 23% | [5]; at 1.2 µM -8% | [5]; at 3.7 µM 7% | [5]; [17] 26% | [5]; at 11.0 µM 23% | [5]; [18] 67% | [6]; at 1.2 µM -38% | [6]; at 3.7 µM -25% | [6]; [17] 29% | [6]; at 11.0 µM 27% | [7]; at 1.2 µM -53% | [7]; at 3.7 µM -31% | [7]; at 11.0 µM 14% | [8]; [17] -7% | [8]; [18] -36% | [9]; at 1.2 µM -3% | [9]; at 3.7 µM 15% | [9]; at 11.0 µM 15% | [10]; [17] -7% | [10]; [18] -76% | [11]; at 1.2 µM -38% | [11]; at 3.7 µM -44% | [11]; [17] 2% | [11]; at 11.0 µM -19% | [11]; [18] -38% | [12]; at 1.2 µM -67% | [12]; at 3.7 µM -48% | [12]; at 11.0 µM 6% | [13]; at 1.2 µM -37% | [13]; at 3.7 µM -29% | [13]; at 11.0 µM 35% | [14]; at 1.2 µM -27% | [14]; at 3.7 µM -22% | [14]; at 11.0 µM 43% | [15]; [17] 57% | [16]; at 1.2 µM -58% | [16]; at 3.7 µM -43% | [16]; at 11.0 µM 8%
active: [1]; at 33.0 µM 95% | [1]; at 100.0 µM 97% | [2]; at 33.0 µM 98% | [2]; at 100.0 µM 99% | [3]; at 33.0 µM 75% | [3]; at 100.0 µM 94% | [4]; at 33.0 µM 96% | [4]; at 100.0 µM 100% | [5]; at 33.0 µM 94% | [5]; at 50.0 µM 89% | [5]; at 100.0 µM 98% | [6]; at 33.0 µM 97% | [6]; [18] 80% | [6]; at 50.0 µM 93.1% | [6]; at 100.0 µM 99% | [7]; at 33.0 µM 94% | [7]; at 100.0 µM 99% | [8]; at 50.0 µM 91.8% | [9]; at 33.0 µM 91% | [9]; at 100.0 µM 99% | [10]; at 50.0 µM 87.3% | [11]; at 33.0 µM 81% | [11]; at 50.0 µM 91.4% | [11]; at 100.0 µM 96% | [12]; at 33.0 µM 98% | [12]; at 100.0 µM 100% | [13]; at 33.0 µM 97% | [13]; at 100.0 µM 99% | [14]; at 33.0 µM 96% | [14]; at 100.0 µM 99% | [15]; [18] 93% | [15]; at 50.0 µM 91% | [16]; at 33.0 µM 93% | [16]; at 100.0 µM 99%

COc1cccc(C(c2cc3c(cc2O)OCO3)N2CCOCC2)c1OC (stereo not drawn)
active: [6]; at 50.0 µM 83.8% | [8]; [18] 79%
inactive: [1]; at 1.2 µM -2% | [1]; at 3.7 µM 2% | [1]; at 11.0 µM 4% | [1]; at 33.0 µM 23% | [1]; at 100.0 µM 28% | [2]; at 1.2 µM -2% | [2]; at 3.7 µM -2% | [2]; at 11.0 µM -2% | [2]; at 33.0 µM 0% | [2]; at 100.0 µM 3% | [3]; at 1.2 µM -6% | [3]; at 3.7 µM -7% | [3]; at 11.0 µM 0% | [3]; at 33.0 µM 11% | [3]; at 100.0 µM 56% | [4]; at 1.2 µM -3% | [4]; at 3.7 µM -5% | [4]; at 11.0 µM 0% | [4]; at 33.0 µM -3% | [4]; at 100.0 µM 4% | [5]; at 1.2 µM -1% | [5]; at 3.7 µM 2% | [5]; [17] -3% | [5]; at 11.0 µM 1% | [5]; at 33.0 µM 14% | [5]; [18] 48% | [5]; at 50.0 µM 42.1% | [5]; at 100.0 µM 46% | [6]; at 1.2 µM -1% | [6]; at 3.7 µM -1% | [6]; [17] -1% | [6]; at 11.0 µM -2% | [6]; at 33.0 µM -2% | [6]; [18] -9% | [6]; at 100.0 µM 37% | [7]; at 1.2 µM 0% | [7]; at 3.7 µM 4% | [7]; at 11.0 µM 7% | [7]; at 33.0 µM 10% | [7]; at 100.0 µM 21% | [8]; [17] 7% | [8]; at 50.0 µM 42.5% | [9]; at 1.2 µM -4% | [9]; at 3.7 µM -3% | [9]; at 11.0 µM -4% | [9]; at 33.0 µM 5% | [9]; at 100.0 µM 19% | [10]; [17] 1% | [10]; [18] 3% | [10]; at 50.0 µM -30.1% | [11]; at 1.2 µM -4% | [11]; at 3.7 µM -4% | [11]; [17] -13% | [11]; at 11.0 µM -9% | [11]; at 33.0 µM 4% | [11]; [18] 56% | [11]; at 50.0 µM 45% | [11]; at 100.0 µM 11% | [12]; at 1.2 µM -3% | [12]; at 3.7 µM -6% | [12]; at 11.0 µM 5% | [12]; at 33.0 µM 0% | [12]; at 100.0 µM -3% | [13]; at 1.2 µM -3% | [13]; at 3.7 µM -1% | [13]; at 11.0 µM 4% | [13]; at 33.0 µM 7% | [13]; at 100.0 µM 32% | [14]; at 1.2 µM -6% | [14]; at 3.7 µM -7% | [14]; at 11.0 µM 8% | [14]; at 33.0 µM 10% | [14]; at 100.0 µM 60% | [16]; at 1.2 µM -3% | [16]; at 3.7 µM 0% | [16]; at 11.0 µM 4% | [16]; at 33.0 µM 10% | [16]; at 100.0 µM 36%
